The text below walks through data of PubChem BioAssay (NCI).

About 83,000 compounds went through this panel and 20% of them were active in at least one assay; those are over-represented in the sample as a whole.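 Activity criterion: percent growth below 10, measured after cells in 96-well plates were exposed to a single compound concentration for 48 hours.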 Unmarked numbers belong to inactive results. Activity calls are given as the source filed them.

Among the test systems are SR leukemia; RPMI-8226 leukemia; OVCAR-8 ovarian; OVCAR-5 ovarian; OVCAR-4 ovarian; SK-OV-3 ovarian; IGROV1 ovarian; OVCAR-3 ovarian; HS 578T breast; NCI/ADR-RES ovarian; T-47D breast; BT-549 breast; MDA-MB-435 melanoma; SW-620 colon; MCF7 breast; HCT-116 colon; HCC-2998 colon; KM12 colon.
Holding throughout (assay): NCI-60 one-dose screen, 48 h (100 = growth as untreated, 0 = no growth, -100 = all killed)
Common to all, as to conditions: 10 µM unless noted

For the compound `C[n+]1c(/C=C/c2c(O)ccc3ccccc23)ccc2ccccc21`, the growth is -36.2% (active) with SR leukemia; 3.79% (active) with RPMI-8226 leukemia; 21.3% in the test with OVCAR-8 ovarian; 77.3% in the test on OVCAR-5 ovarian; 28.3% with OVCAR-4 ovarian; 50.6% in the test on SK-OV-3 ovarian. The growth was 45.2% with IGROV1 ovarian; -20.5% (active) in the test on OVCAR-3 ovarian; 55.7% in the test on HS 578T breast; 25.2% with NCI/ADR-RES ovarian; 26.6% in the test on T-47D breast; 27.9% in the test with BT-549 breast. The growth with MDA-MB-435 melanoma is 25.6%; in the test with SW-620 colon it was 17%; in the test on MCF7 breast it was 15.9%; in the test with HCT-116 colon, -13.9% (active); in the test on HCC-2998 colon, 59.8%; with KM12 colon it was 38.7%.

`c1ccc(-c2cn(-c3ccccc3)c(-c3ccccc3)n2)cc1`: the growth with SR leukemia was -29.7% (active); with RPMI-8226 leukemia, -58.9% (active); in the test on OVCAR-8 ovarian, 21.1%; in the test with OVCAR-5 ovarian, 83.4%; in the test on OVCAR-4 ovarian it was 88.7%; in the test with SK-OV-3 ovarian, 97.1%. In addition, the growth is 4.72% (active) in the test on IGROV1 ovarian; 13.4% in the test with OVCAR-3 ovarian; 87.1% in the test with HS 578T breast; 92.4% with NCI/ADR-RES ovarian; 67.5% in the test on T-47D breast; 72.5% in the test with BT-549 breast. The growth with MDA-MB-435 melanoma is 72.6%; in the test on SW-620 colon, 23.2%; in the test with MCF7 breast it was -31.1% (active); with HCT-116 colon, -91.4% (active); in the test on HCC-2998 colon, 92.3%; in the test on KM12 colon, 11.8%.

Turning to `O=[N+]([O-])c1ccc(Sc2ncccn2)c([N+](=O)[O-])c1`, the growth in the test on SR leukemia was -20.3% (active); in the test with RPMI-8226 leukemia, -29.3% (active); in the test on OVCAR-8 ovarian it was 65.8%; with OVCAR-5 ovarian, 81.1%; in the test with OVCAR-4 ovarian it was 51.8%; in the test with SK-OV-3 ovarian, 95.2%. Besides, the growth was -9.02% (active) in the test on IGROV1 ovarian; 7.76% (active) in the test with OVCAR-3 ovarian; 88.6% with HS 578T breast; 53.8% with NCI/ADR-RES ovarian; 41.1% in the test with T-47D breast; -16.3% (active) in the test on BT-549 breast. Further, the growth in the test with MDA-MB-435 melanoma is 69.2%; in the test with SW-620 colon it was 22.8%; with MCF7 breast, 34.4%; in the test with HCT-116 colon, 37.5%; in the test on HCC-2998 colon it was 66.2%; in the test on KM12 colon, 55.9%.

Take `O=C(/C=C\c1cccc([N+](=O)[O-])c1)/C=C/c1cccc([N+](=O)[O-])c1`: the growth with SR leukemia is 44.2%; in the test on RPMI-8226 leukemia it was -6.63% (active); in the test with OVCAR-8 ovarian, 80.7%; in the test with OVCAR-5 ovarian, 90.1%; with OVCAR-4 ovarian, 95.5%; with SK-OV-3 ovarian, 95.5%. In addition, the growth was 52.2% in the test with IGROV1 ovarian; 67.5% in the test on OVCAR-3 ovarian; 90.6% in the test on HS 578T breast; 91.7% with NCI/ADR-RES ovarian; 97.9% in the test with T-47D breast; 88.9% in the test on BT-549 breast. The growth in the test with MDA-MB-435 melanoma was 36.7%; in the test with SW-620 colon, 18.9%; with MCF7 breast, 19%; in the test on HCT-116 colon, -31.2% (active); with KM12 colon, -7.25% (active).

As to `O=C1NN(C(=O)c2ccc(Cl)cc2)C(c2ccccc2)=N/C1=C\c1ccc(F)cc1`, the growth in the test on SR leukemia is 80.2%; with RPMI-8226 leukemia, 60.3%; in the test on OVCAR-8 ovarian it was 86.6%; in the test with OVCAR-5 ovarian it was 88.8%; with OVCAR-4 ovarian, 99.1%; in the test on SK-OV-3 ovarian it was 97.4%. Also, the growth with IGROV1 ovarian was 87.6%; with OVCAR-3 ovarian, 98.7%; in the test with HS 578T breast, 95.2%; in the test on NCI/ADR-RES ovarian it was 66.7%; in the test with T-47D breast, 80.7%; in the test on BT-549 breast it was 78.9%. For the same compound, the growth in the test with MDA-MB-435 melanoma was 91.5%; with SW-620 colon, 42.5%; in the test with MCF7 breast it was 98.2%; in the test with HCT-116 colon, 62.9%; in the test on KM12 colon, 59.1%.

On to `O=C(c1ccccc1)C1OC1c1ccc([N+](=O)[O-])cc1` (centres undefined), for which the growth in the test with SR leukemia was 33.6%; with RPMI-8226 leukemia, 55.9%; in the test with OVCAR-8 ovarian, 68.9%; with OVCAR-5 ovarian it was 102%; in the test on OVCAR-4 ovarian, 59.9%; with SK-OV-3 ovarian it was 97.3%. The growth in the test on IGROV1 ovarian is 53.4%; with OVCAR-3 ovarian, 59.7%; with HS 578T breast, 88.8%; in the test with NCI/ADR-RES ovarian it was 57.9%; in the test on T-47D breast, 52.6%; with BT-549 breast, 68.5%. The growth in the test with MDA-MB-435 melanoma is 39%; in the test with SW-620 colon, 9.23% (active); in the test with MCF7 breast, 64.1%; in the test with HCC-2998 colon it was 115%; in the test with KM12 colon it was 62.6%.

On to `CCN(CC)c1ccc2[nH]c3c(C(N)=O)cc(=O)c(=O)c=3oc2c1`, for which the growth in the test on SR leukemia was 5.09% (active); with RPMI-8226 leukemia, -1.62% (active); in the test on OVCAR-8 ovarian it was 0.295% (active); in the test with OVCAR-5 ovarian, 15.1%; in the test with OVCAR-4 ovarian, 2.07% (active); with SK-OV-3 ovarian it was 19.9%. The growth with IGROV1 ovarian was -44.4% (active); in the test on OVCAR-3 ovarian, -35.9% (active); with HS 578T breast, 2.92% (active); with NCI/ADR-RES ovarian, -0.316% (active); in the test with T-47D breast, -0.924% (active); in the test with BT-549 breast it was 38.9%. For the same compound, the growth in the test on MDA-MB-435 melanoma was -4.76% (active); in the test on SW-620 colon it was 9.8% (active); in the test on MCF7 breast, -31.5% (active); with HCC-2998 colon, -5.4% (active); in the test on KM12 colon, 9.09% (active).

As for `OCCCCCCNc1ncnc2cc(Cl)ccc12`, the growth with SR leukemia is 64.8%; with RPMI-8226 leukemia, 83.6%; with OVCAR-8 ovarian, 94.1%; with OVCAR-5 ovarian it was 119%; with OVCAR-4 ovarian, 76.2%; in the test with SK-OV-3 ovarian it was 81.3%. Besides, the growth was 112% with IGROV1 ovarian; 92.4% with OVCAR-3 ovarian; 105% with HS 578T breast; 95.7% in the test on NCI/ADR-RES ovarian; 72% in the test on T-47D breast; 87.1% in the test with BT-549 breast. In addition, the growth with MDA-MB-435 melanoma was 109%; in the test with SW-620 colon, 103%; in the test on MCF7 breast it was 97.8%; in the test on HCC-2998 colon, 106%; in the test with KM12 colon, 99.7%.
